# Assay outcomes: PubChem, The Scripps Research Institute Molecular Screening Center
# An excerpt weighted towards active compounds, which were near 4.1% of everything screened.
# hcDAF12 agonist – activators of H. contortus DAF-12 nuclear receptor | AID 652067 | HEK293 hcDAF-12 lit1-tk-luc reporter, luminescence; 0% DMSO, 100% Δ7-dafachronic acid | activation, % at 6.8 µM | 370,000 compounds, 1.4% hits;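 active means activation above the mean of all tested compounds plus 3 SD, cut at about 5.5% in these data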;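 further: 100% = response to 3 µM Δ7-dafachronic acid high control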
# DAX1 inh-1 – inhibits human nuclear receptor DAX1; HEK293 Gal4-DAX1 luciferase reporter, luminescence; inhibition, % at 6.75 µM; 340,000 compounds, 0.99% hits;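 active means inhibition above the mean over all tested compounds plus 3 SD, cut at about 4.2% in these data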;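 further: 0% = DAX1-transfected cells with DMSO and 100% = empty-vector control cells with DMSO; inhibition shows as a rise in luminescence from relieved DAX1 repression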
# Target sequence (P51843 207-470 limits assumed): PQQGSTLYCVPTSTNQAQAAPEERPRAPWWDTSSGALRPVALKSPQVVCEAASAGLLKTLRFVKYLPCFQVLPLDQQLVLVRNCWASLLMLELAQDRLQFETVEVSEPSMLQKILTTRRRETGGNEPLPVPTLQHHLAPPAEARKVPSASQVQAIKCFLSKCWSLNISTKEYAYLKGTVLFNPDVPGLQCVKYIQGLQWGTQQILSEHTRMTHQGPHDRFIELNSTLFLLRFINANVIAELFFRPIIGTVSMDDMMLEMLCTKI
# hgDAF12 agonist – activates the H. glycines DAF-12 receptor ligand-binding domain. HEK293 GAL4-hgDAF12 UAS-luciferase reporter, agonist luminescence; normalized to butyrate control. activation, % at 6.8 µM. 370,000 compounds, 1.8% hits. AID 687014;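 active means activation above a cutoff set at the mean of all screened compounds plus 3 SD, cut at about 10% in these data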;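 further: 0% = DMSO wells and 100% = sodium butyrate wells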
# DAX1 inh-2 – DAX1 (NR0B1) inhibition, primary screen; HEK293T StAR-luciferase reporter, SF-1/DAX-1 repression relief; inhibition, % at 6.8 µM; AID 652010; 370,000 compounds, 1.1% hits;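 active means inhibition above the mean over all tested compounds plus 3 SD, cut at about 3.6% in these data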;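 further: 0% = DAX-1 cells with DMSO and 100% = cells lacking DAX-1 with DMSO; higher inhibition means more luminescence from relief of DAX-1 repression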
# ssDAF12 agonist – activators of S. stercoralis DAF-12 nuclear receptor. HEK293 ssDAF-12/GRIP1 lit1-tk-luc reporter, luminescence; % of 3 µM dafachronic acid response. activation, % at 6.8 µM. 370,000 compounds, 1% hits;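 active means activation above the mean over all tested compounds plus 3 SD, cut at about 0.9% in these data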;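 further: 0% = DMSO-only wells and 100% = 3 µM delta7-dafachronic acid wells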
# Numbers without * were called inactive; x = no result shown.
SMILES,hcDAF12 agonist,DAX1 inh-1,hgDAF12 agonist,DAX1 inh-2,ssDAF12 agonist
O=C(Nc1nccs1)c1ccc(COc2ccccc2)o1,2.0,2.7,11.0*,1.5,-0.4
C=C1c2ccccc2O[C@H](C(=O)OCC)[C@@H]1C1CCCCC1,1.6,-1.3,1.3,4.1*,-1.0
CC(NC(=O)NC(=O)c1ccc(Cl)cc1)c1ccccc1 (centres undefined),-2.4,-0.8,-0.1,-4.5,-0.9
COC(=O)c1ccc(N=Cc2c(-c3ccccc3)[nH][nH]c2=O)cc1,3.1,-0.4,-2.1,0.1,1.5*
O=C(c1cc(-c2ccc(F)cc2)on1)N1CCOCC1,3.1,-0.1,12.9*,2.0,0.3
O=C(N/N=C/c1c[nH]c2ccc(Br)cc12)c1ccccn1,3.0,3.6,16.4*,1.8,-0.3
COc1ccc(C)c2sc(=NC(=O)c3cccc(N4C(=O)CCC4=O)c3)n(C)c12,0.3,2.5,-0.8,0.4,-0.8
Cc1ccc(NNC(=O)c2cc(C)on2)c(C)c1,0.6,1.2,3.5,0.8,-0.9
CCOC(=O)[C@]12CCCCC/C=C\1N(Cc1ccc(OC)cc1)C(=O)[C@H]2CC(=O)N1CCCC1,-0.1,x,-2.6,-0.6,-1.1
CC(C)[C@H](NC(=O)N1CC(=O)Nc2ccccc21)C(=O)N[C@@H](Cc1ccccc1)C(=O)O,0.1,7.0*,2.6,1.7,-1.7
Cc1ccccc1NC(=O)/C=C/c1cccs1,2.4,-0.1,13.1*,2.6,-0.9
O=C(Cc1cnc2ncnn2c1)N1CCc2c([nH]c3ccccc23)C1c1ccccc1F (centres undefined),4.2,-1.1,-2.6,0.3,1.7*
S=C(NCCc1ccccc1)NC1CCCCCC1,2.8,2.6,10.9*,2.7,-0.4
CCOC(=O)C1=CCN(S(=O)(=O)c2ccc([N+](=O)[O-])cc2)C1c1ccc(C)cc1 (centres undefined),-1.2,x,-0.3,-0.6,-0.8
O=C(Nc1cccc(S(=O)(=O)N2CCCCCC2)c1)c1ccc2ccccc2n1,6.4*,0.8,5.4,2.3,0.0
CC(C)c1cc(CNC(=O)CCc2nnc(CCCc3ccccc3)o2)on1,3.2,1.3,7.1,0.5,-0.8
COc1cc(Nc2cc(C)nc3ncnn23)cc(OC)c1,-0.8,0.3,-5.3,1.0,-1.0
COC(=O)[C@]12C[C@H](CC(=O)NCc3ccc(OC)c(OC)c3)C(=O)N(Cc3cccc4ccccc34)C1=C[C@H](C(C)(C)C)O[C@@H]2C,-0.5,x,0.2,-1.5,-0.8
COC(=O)[C@]12C[C@H](CC(=O)NCc3cccc(C(F)(F)F)c3)C(=O)N(CCC3=CCCCC3)C1=C[C@H](COCc1ccccc1)O[C@@H]2C,-1.6,x,-1.1,-1.3,-1.7
Cc1cc(NC(=O)CC(C)(C)C)nc2c1c(=O)oc1ccccc12,6.3*,-0.5,0.3,0.4,-1.0
Cc1cc(C)c2[nH]c(O)c(N=NC3=NC(=O)CS3)c2c1,-1.6,4.3*,0.2,-0.2,-0.2
Clc1ccc(-c2cc(-c3ccccc3)on2)cc1,2.0,0.4,8.2,0.6,-0.3
CC(C)CNC(=O)OCc1cn(Cc2cccc(F)c2F)nn1,-0.3,x,0.1,0.8,-0.6
CCn1cc(C(=O)NCCCN2CCN(C)CC2)c(=O)c2cc(S(=O)(=O)N3CCc4ccccc4C3)ccc21,1.2,2.9,-1.9,-0.4,1.5*
COc1ccc(Cn2ccc3ccc(-c4ccc5ccn(Cc6ccc(F)cc6)c5c4)cc32)cc1,4.0,x,1.8,-1.0,-0.6
Cc1nc(-c2ccc(NC(=O)/C=C\C(=O)O)cc2)cs1,-0.8,-2.4,9.2,0.4,-0.8
CC(OC(=O)c1ccc(O)cc1)C(=O)Nc1nc(-c2ccccc2)cs1 (centres undefined),-1.6,-0.2,1.1,-2.7,-0.4
Cc1cc(OCC(=O)NC(C)C)cc(C)c1Br,-1.1,4.4*,-1.6,0.1,-1.2
